Data taken from PubChem BioAssay (NCATS).
Inconclusive results are not listed. The source made the active and inactive calls. Calls come from the whole dose curve; as a rule, active = well fitted curve in the direction sought with a large enough effect; inconclusive = small, poorly fitted or top-dose-only effect, or another doubt; inactive = no such curve, though single readings can be large or run the other way.

target: Calcium and integrin-binding protein 1 (Homo sapiens) (UniProt Q99828); assay: Validation qHTS for Identification of Calcium Integrin Binding protein 1 (CIB1) Competitor (AID 1508618); details: CIB1-GST / FITC-alphaIIb peptide fluorescence polarization; series mostly up to 114 µM; activity change, negative = inhibition: at the top concentration
Sequence (Q99828 whole entry, looked up): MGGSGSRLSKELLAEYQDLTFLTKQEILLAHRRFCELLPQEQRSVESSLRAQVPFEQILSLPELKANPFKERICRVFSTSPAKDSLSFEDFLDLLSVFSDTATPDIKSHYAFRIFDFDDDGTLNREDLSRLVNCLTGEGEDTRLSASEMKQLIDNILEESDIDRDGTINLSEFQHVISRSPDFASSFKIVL
Source text: Assay Provider: Ulhas P. Naik, PhD
Sidney Kimmel Medical College
Thomas Jefferson University, Philadelphia, PA
Primary function of platelets is to maintain hemostasis. At the site of vascular injury, platelets adhere to adhesive proteins such as collagen and von Willebrand factor. Adherent platelets are activated and generate soluble platelet agonists such as thrombin, ADP and thromboxane A2. Following exposure of circulating platelets to these agonists, results in platelet shape change, granule secretion and activation of platelet integrin alphaIIb-beta3. Ligand binding to activated integrin alphaIIb-beta3 triggers outside-in signaling, leading to platelet aggregation, stabilization of platelet plug, and clot retraction. Upon atherosclerotic plaque rupture also causes platelet plug formation, which underlies a number of cardiovascular diseases such as myocardial infraction and stroke. A number of anti-platelet drugs such as aspirin, clopidogrel, prasugrel, vorapaxar, and eptifibatide are currently available to prevent the thrombotic complications. However, these anti-platelet agents have several limitations including inherent variability in individual responses, developing resistance, and serious bleeding side effects. For these reasons they are not suitable for long-term protection. Based on the experiences with current anti-platelet drugs, it appears that the most useful therapeutic approach is to intersect the secondary responses such as integrin outside-in signaling or recruitment of platelets by TxA2 and secreted ADP. Compounds, which can largely preserve the primary hemostatic function of platelets but inhibit secondary response will be most desired therapeutic agents for treatment of cardiovascular disease.
CIB1 is a calcium integrin binding protein, which specifically interact with the alphaIIb subunit of integrin alphaIIb-beta3. Binding of CIB1 to alphaIIb regulates the outside-in signaling in platelets, which is needed for thrombus stabilization and thrombus growth. […] Therefore, we propose that discovery of a small molecule that can prevent the association of CIB1 and alphaIIb-beta3 will be a potential anti-platelet agent that can block the thrombus formation without undue effect on hemostasis.
To develop fluorescence polarization (FP) assay using fluorescently labeled alphaIIb peptide and CIB1 protein. Using FP assay characterize the binding affinity, competitive inhibition, and acceptable Z factor (0.5 to1) in order to perform the HTS to identify small molecule compound that can prevent CIB1 binding to platelet integrin alphaIIbbeta3. This assay is screened against the NCATS LOPAC library to validate the amenability of the assay to qHTS.
[1] Naik MU, Nigam A, Manrai P, et al. CIB1 deficiency results in impaired thrombosis: the potential role of CIB1 in outside-in signaling through integrin alpha IIb beta 3. J Thromb Haemost. 2009;7(11):1906-1914. doi:10.1111/j.1538-7836.2009.03581.
SEQUENCE No. (1, 2, 3, etc.); […] (e.g., Cells, Incubation, Reagent, etc.); VALUE and DESCRIPTION.
1; Reagent; 3 uL; Protein or buffer (4/3x)
2; Compound; 46 nL; Control inhibitor / compound library
3; Time; 15 min; Room temperature incubation
4; Reagent; 1 uL; Fluorescent labeled peptide (4x)
5; Time; 1000 rpm; Centrifuge
6; Time; 15 min; Room temperature incubation
7; Detection; Ex 480/ Em 540; ViewLux Fluorescence Read
NOTES (numbers refer to sequence above)
1; Protein Mixture: C1B1-GST (final concentrations of 1 uM). Buffer composition: 5 mM HEPES pH 7.4, 125 mM NaCl, 5 mM CaCl2, 0.01% Tween20.
2; Control Inhibitor: unlabeled peptide (final concentration range 17.4 nM to 572 uM). Compound Library final concentration range 18.3 nM to 114 uM.
3; Room temperature incubation.
4; Fluorescent Labeled Peptide: FITC-aIIb (final concentration of 100 nM). Sequence of alphaIIb peptide: Acetyl-[…]-FITC (purity is 95.83%).
6; Room temperature incubation.
[…]
% is set by controls: 0 for no effect and ±100 for the full control effect.

SMILES	activity change, negative = inhibition
CCCN1CCO[C@@H]2c3cc(O)ccc3OC[C@H]21	10.4% (inactive)
Cn1cnc(CCN)c1	10.8% (inactive)
C#CCOC(=O)C1=CCCN(C)C1	17.8% (inactive)
c1ccc(CCCN2CCN(CCOC(c3ccccc3)c3ccccc3)CC2)cc1	4.49% (inactive)
NCc1cc(=O)[nH]o1	9.75% (inactive)
CC(=O)[C@H]1CCC2C3CC[C@H]4C[C@H](O)CC[C@]4(C)C3CC[C@@]21C (stereo not given in full)	8.66% (inactive)
NC(=O)CN1CC(O)CC1=O (stereo not given)	7.71% (inactive)
NC1CC1c1ccccc1 (stereo not given)	9.96% (inactive)
NC(N)=NOCCC(N)C(=O)O (stereo not given)	1.52% (inactive)
O=C(O)CC[N+](=O)[O-]	8.77% (inactive)
NCCc1c[nH]c2ccccc12	3% (inactive)
CS(=N)(=O)CC[C@H](N)C(=O)O (stereo not given in full)	6.52% (inactive)
O=C(O)Cc1cnc[nH]1	11.3% (inactive)
CCCN(CCC)C1CCc2ccc(O)cc2C1 (stereo not given)	9.86% (inactive)
CC(C)Oc1cccnc1N(C)C1CCN(Cc2ccccc2)CC1	-8.32% (inactive)
CC[C@@]1(O)C(=O)OCc2c1cc1n(c2=O)Cc2cc3ccccc3nc2-1	-3.53% (inactive)
CN[C@@H]1C[C@@H](c2ccc(Cl)c(Cl)c2)c2ccccc21	1.88% (inactive)
COC(=O)[C@@H](N)CCCN=C(N)N[N+](=O)[O-]	9.28% (inactive)
C/C=C(/C)C(=O)O[C@H]1C(C)=C2[C@H]([C@@H]1OC(=O)CCCCCCC)[C@@](C)(OC(C)=O)C[C@H](OC(=O)CCC)[C@@]1(O)[C@H]2OC(=O)[C@@]1(C)O	6.18% (inactive)
O=C(O)[C@@H]1CCN1	3.26% (inactive)

SMILES	activity change, negative = inhibition
CCCN1CCC[C@H](c2cccc(O)c2)C1	7.34% (inactive)
O=C(N[C@H]1CN2CCC1CC2)c1ccc(Cl)cc1	9.62% (inactive)
C=CCN1CC[C@]23CCCCC2[C@H]1Cc1ccc(O)cc13 (stereo not given in full)	3.94% (inactive)
C[C@]12CCC3C(CC[C@H]4C[C@H](O)CC[C@]34C)C1CC[C@@H]2C(=O)CO (stereo not given in full)	9.34% (inactive)
NCCc1c[nH]c2ccc(O)cc12	11.3% (inactive)
CNCCc1c[nH]c2ccc(O)cc12	5.27% (inactive)
C[C@@H](N)Cc1cnc[nH]1	11.5% (inactive)
CCCCc1ccc(C(=O)O)nc1	8.65% (inactive)
Cc1nccc2c1[nH]c1ccccc12	13.1% (inactive)
C[N+](C)(C)CC(=O)O	-0.761% (inactive)
C[C@]12N[C@H](Cc3ccccc31)c1ccccc12	-3.07% (inactive)
CN1C2CCC1CC(OC(=O)c1cc(Cl)cc(Cl)c1)C2 (stereo not given)	1.28% (inactive)
CC[C@@H](C(N)=O)N1CCCC1=O	5.91% (inactive)
c1ccc2sc(C3(N4CCCCC4)CCCCC3)cc2c1	7.16% (inactive)
Clc1cnc(Oc2ccc(Oc3ncc(Cl)cc3Cl)cc2)c(Cl)c1	5.93% (inactive)
CCCN(CCC)[C@@H]1CCc2ccc(O)cc2C1	2.09% (inactive)
CC(C)NC(C)Cc1ccc(I)cc1 (stereo not given)	11.1% (inactive)
NC(CP(=O)(O)O)C(=O)O (stereo not given)	8.73% (inactive)
COc1cc(C(O)CN)ccc1O (stereo not given)	11.1% (inactive)
O=C(Cc1ccc(Cl)c(Cl)c1)N1CCCCC1CN1CCCC1 (stereo not given)	3.85% (inactive)
